# Assay results reported in the supplement of paper PMC9950053.
# Where a name gives a salt, the structure may show the parent alone.
# System: Danio rerio larvae (5 dpf)
# Assay: combined upward orientation toward moving lines (periods 7-14) minus DMSO control (percentage points); higher = more orientation with moving lines than DMSO larvae
# Conditions: 10 µM; exposure time: 3 h pre-incubation + 3 h imaging
# Protocol: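 Wild-type 5 dpf zebrafish larvae (n=48 per drug, 96-well plates, 28.5 °C) were exposed to Tocris FDA-approved library compounds at 10 µM (0.1% DMSO) for 3 h before and 3 h during imaging. Images were taken every 6 s during visual (moving coloured lines) and acoustic stimuli, and larvae were tracked with the DeepLabCut-based Z-LaP Tracker. Each behavioural measure is the treated-group mean minus the DMSO vehicle control mean (n=844), in percentage points. This mapping covers compounds with 4-character plate codes.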
row,Compound,combined upward orientation toward moving lines
1,Cc1nc(-c2ccc(OCC(C)C)c(C#N)c2)sc1C(=O)O [Febuxostat],-3.47
2,CC#C[C@]1(O)CC[C@H]2[C@@H]3CCC4=CC(=O)CCC4=C3[C@@H](c3ccc(N(C)C)cc3)C[C@@]21C [Mifepristone],2.94
3,CCC(C)(C)C(=O)O[C@H]1C[C@@H](C)C=C2C=C[C@H](C)[C@H](CC[C@@H]3C[C@@H](O)CC(=O)O3)[C@H]21 [Simvastatin],-3.05
4,CC1(C)O[C@@H]2[C@@H](CO[C@@]3(COS(N)(=O)=O)OC(C)(C)O[C@@H]23)O1 [Topiramate],-4.17
5,CN(CCOc1ccc(CC2SC(=O)NC2=O)cc1)c1ccccn1 (stereo not given) [Rosiglitazone],-10.5
6,O=C(c1ccc(OCCN2CCCCC2)cc1)c1c(-c2ccc(O)cc2)sc2cc(O)ccc12 [Raloxifene hydrochloride],-2.81
7,CS(=O)(=O)CCNCc1ccc(-c2ccc3ncnc(Nc4ccc(OCc5cccc(F)c5)c(Cl)c4)c3c2)o1 [Lapatinib],1.75
8,CCCc1nc(C(C)(C)O)c(C(=O)O)n1Cc1ccc(-c2ccccc2-c2nnn[nH]2)cc1 [Olmesartan],-6.03
9,CCCCCCCCc1ccc(CCC(N)(CO)CO)cc1,-8.46
10,COc1ccc(-c2ccc3cc(C(=O)O)ccc3c2)cc1C12CC3CC(CC(C3)C1)C2 [Adapalene],-8.09
11,NS(=O)(=O)Cc1noc2ccccc12 [Zonisamide],1.75
12,C[C@]12CCC(=O)C=C1CC[C@@H]1[C@@H]2[C@@H](O)C[C@@]2(C)[C@H]1CC[C@]2(O)C(=O)CO [Hydrocortisone],0.758
13,Nc1nc2c(ncn2COCCO)c(=O)[nH]1 [Acyclovir],0.15
14,CC(=O)S[C@@H]1CC2=CC(=O)CC[C@]2(C)[C@H]2CC[C@@]3(C)[C@@H](CC[C@@]34CCC(=O)O4)[C@H]12 [Spironolactone],-2.59
15,CCCCCOC(=O)Nc1nc(=O)n([C@@H]2O[C@H](C)[C@@H](O)[C@H]2O)cc1F [Capecitabine],-0.314
16,OCCN(CCO)c1nc(N2CCCCC2)c2nc(N(CCO)CCO)nc(N3CCCCC3)c2n1 [Dipyridamole],-2.19
17,CC(C)Nc1cccnc1N1CCN(C(=O)c2cc3cc(NS(C)(=O)=O)ccc3[nH]2)CC1 [Delavirdine mesylate],-7.64
18,Cc1nc(Nc2ncc(C(=O)Nc3c(C)cccc3Cl)s2)cc(N2CCN(CCO)CC2)n1 [Dasatinib],-11
19,C[C@@H](O[C@H]1OCCN(Cc2n[nH]c(=O)[nH]2)[C@H]1c1ccc(F)cc1)c1cc(C(F)(F)F)cc(C(F)(F)F)c1 [Aprepitant],4.05
20,COc1cc2nc(N3CCN(C(=O)C4COc5ccccc5O4)CC3)nc(N)c2cc1OC (stereo not given) [Doxazosin mesylate],-11.6

row,Compound,combined upward orientation toward moving lines
1,CN1CCC[C@@H]1CCO[C@](C)(c1ccccc1)c1ccc(Cl)cc1 [Clemastine fumarate],4.64
2,CN1CCN2c3ncccc3Cc3ccccc3C2C1 (stereo not given) [Mirtazapine],-11.4
3,CCOc1cc(CC(=O)N[C@@H](CC(C)C)c2ccccc2N2CCCCC2)ccc1C(=O)O [Repaglinide],-4.89
4,Cc1cc(C2CCCCC2)n(O)c(=O)c1 [Ciclopirox],-27.9
5,Cc1ccc(-c2cc(C(F)(F)F)nn2-c2ccc(S(N)(=O)=O)cc2)cc1 [Celecoxib],-15.8
6,CC(=O)O[C@H]1C(=O)[C@@]2(C)[C@H]([C@H](OC(=O)c3ccccc3)[C@]3(O)C[C@H](OC(=O)[C@H](O)[C@@H](NC(=O)c4ccccc4)c4ccccc4)C(C)=C1C3(C)C)[C@]1(OC(C)=O)CO[C@@H]1C[C@@H]2O [Taxol],-6.91
7,CN(CCOc1ccc(NS(C)(=O)=O)cc1)CCc1ccc(NS(C)(=O)=O)cc1 [Dofetilide],-4.9
8,Nc1cc(N2CCCCC2)nc(N)[n+]1[O-] [Minoxidil],-2.16
9,Cc1ccccc1C(=O)Nc1ccc(C(=O)N2CCCC(O)c3cc(Cl)ccc32)c(C)c1 (stereo not given) [Tolvaptan],-0.0581
10,COc1ccccc1OCCNCC(O)COc1cccc2[nH]c3ccccc3c12 (stereo not given) [Carvedilol],-11.6
11,CC(C)(C(=O)c1cccnc1)c1cccnc1 [Metyrapone],-5.62
12,CC(C)N(CCCCOCC(=O)NS(C)(=O)=O)c1cnc(-c2ccccc2)c(-c2ccccc2)n1 [Selexipag],-4.38
13,CC1CNc2c(cccc2S(=O)(=O)N[C@@H](CCCNC(=N)N)C(=O)N2CC[C@@H](C)C[C@@H]2C(=O)O)C1 (stereo not given in full) [Argatroban],0.479
14,COc1c(C)c2c(c(O)c1C/C=C(\C)CCC(=O)O)C(=O)OC2 [Mycophenolic acid],-0.977
15,CCOc1ccccc1OCCN[C@H](C)Cc1ccc(OC)c(S(N)(=O)=O)c1 [Tamsulosin hydrochloride],-16.3
16,COC(c1ccccc1)(c1ccccc1)[C@H](Oc1nc(C)cc(C)n1)C(=O)O [Ambrisentan],-0.152
17,COc1ccc(C[C@@H](C)NC[C@H](O)c2ccc(O)c(NC=O)c2)cc1 [Arformoterol tartrate],0.636
18,Cn1nnc2c(C(N)=O)ncn2c1=O [Temozolomide],-6.36
19,CC[C@H](C)C(=O)O[C@H]1C[C@@H](C)C=C2C=C[C@H](C)[C@H](CC[C@@H]3C[C@@H](O)CC(=O)O3)[C@H]21 [Lovastatin],-3.5
20,Brc1c(NC2=NCCN2)ccc2nccnc12,-1.14
